Pf Dd2 inh: Plasmodium falciparum Dd2 growth inhibition | P. falciparum Dd2 growth, SYBR Green, 72 h | Potency, µM (titrated, usually from 28.9 µM), for the others: at the top dose activity, negative = inhibition, usual class: inhibitors | hit rate 4.3% among 120,000; active = well fitted inhibition curve with a large enough effect;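 note: plate controls were DMSO vehicle for no effect and reference drug for full effect; nearly all actives have a fitted effect of over 65% in size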
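Infected erythrocytes (Dd2, 0.3% parasitemia, 2.5% hematocrit final) are added to compound in RPMI-1640/Albumax II medium, grown 72 h at 37C in low oxygen, then lysed with saponin/Triton-X containing SYBR Green and read by fluorescence.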
* = called active by the depositor; i = inactive; ! = not confirmed by another sample; [ ] = dose if it differs, or a comment. The full list was thinned out, with hits kept by preference. Potency is the fitted concentration of half-maximal effect.

SMILES	Pf Dd2 inh
O=C(NC1CCCCC1)c1ccc(Cn2c(SCc3ccc(F)cc3)nc3cccnc32)cc1	-2%
COCc1nc(C2CC(N)C2)cc(N2CCC(NS(C)(=O)=O)CC2)n1 (stereo not given)	-11%
COCCNc1ncccc1-c1noc([C@@H]2CCCN2Cc2cc(OC)c(OC)c(OC)c2)n1	-1%
Cn1cnnc1CC1CCCN(C(=O)c2ccco2)C1 (stereo not given)	5%
CC(=O)N1CCc2c(sc3c2c(=O)n(-c2ccccc2C)c(=O)n3Cc2cccc(F)c2)C1	-16%
O=C(N[C@@H]1CCN(C(=O)Cc2noc3ccccc23)C[C@H]1O)c1cccnc1	-13%
COc1ccc([C@H]2C[C@@H](O)[C@@H](O)[C@@H]2NCc2ccccc2)cc1	-1%[44.1 µM]
COC(=O)c1ccc(Cl)cc1NC(=O)N1CC(C)Oc2ccccc21 (stereo not given)	-25%
CC1=C[C@@H](CN(C)CCO)[C@H](C(C)C)C[C@H]1Cc1nnc(-c2ccccc2F)o1	13µM*
O=C(c1nccc2ccccc12)N1CCN(C(=O)N2CC3CC(C2)[C@H]2CCCC(=O)N2C3)CC1 (stereo not given in full)	0%
COCC1CN(C(C)=O)CC12CCN(Cc1ccc(F)cc1)CC2 (stereo not given)	9%
O=C(NCc1ccc(Cl)cc1)c1ccn2cncc2c1	i
COc1ccccc1-c1cc(-c2cccs2)nc2c(C)noc12	i
COc1cccc(C(=O)N2CC[C@H]3COC(=O)N3c3cc(F)ccc3C2)c1	-4%[44.1 µM]
COc1cccc(NC(=O)c2sc3nc(C)c(C(=O)Nc4ccc(C)cc4C)c(-c4ccc(C)o4)c3c2N)c1	11µM*
Cc1cc(C(=O)N2CCC3(CC2)N=C(CC(C)C)NC3=O)c(C)o1	-13%
CCc1ccccc1NC(=O)Cn1c(=O)n(Cc2ccccc2)c(=O)c2c(C)c(C(=O)N(C)C)sc21	4.5µM*
COc1cccc(CNC(=O)c2ccc(CSc3nc4ccncc4n3Cc3cccc(C)c3)cc2)c1	3.2µM*
CC(C)N(C)Cc1ccc(-c2nc(-c3cccnc3)cc(=O)[nH]2)cc1	-28%
O=C(c1cn(CCC2CCCCN2)nn1)N1CCc2nc[nH]c(=O)c2CC1 (stereo not given)	2%
O=Cc1cccc(-c2cccc(C(F)(F)F)c2)c1	i
COc1ccc(CNC(=O)CCC2CCCN(C(=O)CN3CCOC3=O)C2)c(OC)c1 (stereo not given)	-3%
O=C(NC1CCN(c2cc(-c3ccc(Cl)cc3)[nH]n2)C1)c1ccc2[nH]ccc2c1 (stereo not given)	i
COc1cccc(Cn2c(=O)n(CC3CCC(C(=O)N4CCOCC4)CC3)c(=O)c3sccc32)c1 (stereo not given)	8.9µM*
CN(C(=O)C1CCN(c2ncnc3c2nc2n3CCCCC2)CC1)c1ccccc1F	-20%
SMILES	Pf Dd2 inh
Cc1ccc(/C=C/c2onc(C)c2S(=O)(=O)N2CCC(C(=O)Nc3ccc(Br)c(C)c3)CC2)cc1	2%
CN1CCN(C2(CNC(=O)c3ccc(C(C)(C)C)cc3)CCCCC2)CC1	i
COc1ccc(-c2ccnc3ncnn23)c(F)c1	2%
CCCCC(=O)NC1CCN(c2cnn(C)c(=O)c2)CC1	7%
O=C1CCN(Cc2ccccc2)CCOCCN1	0%
Cn1cnc([S+](=O)([O-])N2CCC(c3nnc4n3C(C(=O)O)CC4)CC2)c1 (stereo not given)	24%
CN1CC(=O)N(c2ccccc2F)Cc2c1ncnc2N1CCC(c2ccccc2)CC1	i
COc1cccc(CC(=O)N[C@H](C)c2onc(-c3ccc(F)cc3)c2C(=O)O)c1	-19%[44.1 µM]
Cc1cc(C(=O)NC2CC(C)(C)Cc3nc(N4CCOCC4)ncc32)nn1C (stereo not given)	-12%
CS(=O)(=O)c1ccc(O[C@H]2COCCN(Cc3cccnc3)C2)cc1	3%[44.1 µM]
CCOC(=O)C1(Cc2ccc(Cl)cc2)CCN(Cc2ccc(OC)cc2O)CC1	0.089µM*
Cc1ccc2oc(-c3ccc(NC(=O)c4cccc(F)c4)c(C)c3)nc2c1	37%
Cc1nnc(CN(C)c2ccc(-c3nc(CCCc4ccccc4)no3)cn2)o1	i
O=C(CN1CCCCCC1)NCC1Cn2cccc2C(=O)N1Cc1ccccc1 (stereo not given)	4µM*
COc1cc(=O)n2c(c1C(=O)Nc1ccc(F)cc1F)CCCC2	24%
Cc1cccc(C(=O)N2CCCCCCNC(=O)[C@@H]3CCCC[C@@H]32)c1	0%
COc1cccc(CC(=O)N2CCC(c3noc(CO)n3)C2)c1 (stereo not given)	6%
COC1C(=O)N(C2CCN(C(=O)c3sc(C)nc3C)CC2)C12CCOCC2 (stereo not given)	-5%
COc1ccc(-c2noc(-c3nc(C(C)C)no3)n2)cc1	9%
CC(C)C(=O)N1CCCN(S(=O)(=O)c2ccccc2)CCC(=O)NCC1	-14%
COc1ccc(-c2noc(N3CCC(C(=O)Nc4cccc(C)c4C)CC3)n2)cc1	-2%
COCc1cn(C[C@H]2C[C@@H]3CCN2C[C@@H]3C(=O)NCc2ccccc2OC)nn1	-14%[44.1 µM]
Cc1cccc(NC(=O)N2CC=C(c3c[nH]c4ccccc34)CC2)c1C	3.2µM*
Cc1ccsc1CN(Cc1ccco1)c1cnc(S(C)(=O)=O)nc1C(=O)Nc1ccc(Cl)cc1	4.5µM*
Cc1ccc(CN2CCN(C3CCN(Cc4ccccn4)CC3)CC2CCO)o1 (stereo not given)	-7%
SMILES	Pf Dd2 inh
Cc1nc(-c2ccc(F)cc2)n(Cc2nc(-c3ccc(Cl)cc3)oc2C)c(=O)c1CCO	-12%
CCOC(=O)c1cnc2c(ccc3ccccc32)c1Nc1cccc(OC)c1	51%
O=C(NC1CCCC1)N1CCC2(C1)C(=O)N(CCc1ccccc1)c1ccccc12 (stereo not given)	7.9µM*!
O=C(NC[C@H]1O[C@H](Cc2cc(CN3CCOCC3)on2)CC[C@@H]1O)N1CCOCC1	13%[44.1 µM]
COc1ccc(Cn2c(CCC(=O)Nc3ccc(C)cc3)nc3cccnc32)cc1	10µM*
CCN(CC)CCCNC(=O)c1ccc2nc(N3CCCCC3)sc2c1	-9%
O=C(NC1CCCCCC1)C1CC(=O)N(c2n[nH]c3cccc(F)c23)C1 (stereo not given)	-6%
CCOc1ccccc1C(=O)NCc1nnc2c(-c3nc(C4CC4)no3)cccn12	3.2µM*
COc1ccc(-c2nc(C)nc3c2CN(C(=O)c2ccc(C(F)(F)F)cc2)CC3)cc1	i
CN1CC2(CCN(S(=O)(=O)c3cccnc3)CC2)CC1C(=O)N1CCOCC1 (stereo not given)	0%
O=C(COc1ccccc1)NC[C@H]1Cn2c(-c3ccc(F)cc3)cnc2CO1	-12%[44.1 µM]
Cc1cnc(C2CC2)n1C1CCN(C(=O)C2CC2)CC1	-12%
COc1ccc(C(=O)N2CCCc3nc(C)nc(-c4ccc(O)cc4)c3C2)cc1	-13%
Cc1nc2ncccn2c1C(=O)N1C[C@H]2C(=O)NC[C@@]2(C(=O)O)C1	-9%
O=C(Nc1sc2c(c1C(=O)Nc1ccccc1Cl)CCCC2)c1ccccc1F	4%
Cc1ccc(-c2c(C(=O)N(C)Cc3ccccc3)oc(=O)c3ccccc23)cc1	-12%
CN(C)C[C@@H]1CN(C)C[C@H]1NS(=O)(=O)c1cc(F)cc(F)c1	8.9µM*
COCCn1ncc(N2CCCC(CC(=O)NCc3ccc(OC)cc3)C2)cc1=O (stereo not given)	i
COc1cccc(NC(=O)N[C@H]2[C@H](O)[C@@H](N3CCN(C)CC3)[C@@H]3OC[C@H]2O3)c1	-10%[44.1 µM]
CC(=O)c1cccc(NC(=O)Cn2ccn3nc(-c4ccc(F)cc4)c(CO)c3c2=O)c1	-18%
Cn1ncc(CN2CCCC23CCN(c2ccc(C(F)(F)F)cn2)CC3)c1C1CC1	11µM*
Cc1ccc(CCNC(=O)c2ccc(Nc3nc4ccccc4n4nnnc34)cc2)cc1	-1%

Source: PubChem BioAssay
